The results in this text go back to article PMC7862700, “An all-to-all approach to the identification of sequence-specific readers for epigenetic DNA modifications on cytosine”.

Common to all, as to test: DAPPL (digital affinity profiling via proximity ligation, sequencing); 10 mM Tris-HCl pH 7.5, 50 mM NaCl, 1 mM DTT, 4% glycerol, room temperature, 30 min; GST-TFs on glutathione beads, 16-mer random dsDNA library, 0.1% formaldehyde crosslink after washing; high values mean tight binding
The target of one experiment is T1, FEV (Homo sapiens, UniProt Q99581 1-238).
T1 sequence: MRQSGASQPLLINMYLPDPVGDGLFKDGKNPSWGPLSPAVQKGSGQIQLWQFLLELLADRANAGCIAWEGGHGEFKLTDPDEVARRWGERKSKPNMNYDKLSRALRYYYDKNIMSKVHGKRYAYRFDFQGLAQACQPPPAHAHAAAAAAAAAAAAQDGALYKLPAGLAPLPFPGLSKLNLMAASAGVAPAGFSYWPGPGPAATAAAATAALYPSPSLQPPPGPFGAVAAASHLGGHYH
To be noted: protein: recombinant; tags: N-terminal GST; dsDNA, one strand shown. The method, boiled down:
(§1)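 Each value of binding signal is a hexamer's read frequency for a factor divided by the same hexamer's frequency in the tag-only sample. Barcoded, bead-captured GST fusions of human transcription factors made in yeast were pooled with that sample and incubated with 200 nmole of a random double-stranded 16-mer DNA library in Tris/NaCl/DTT/glycerol buffer at room temperature for 30 min. Washing, 0.1% formaldehyde crosslinking, proximity ligation, PCR and Illumina NextSeq500 sequencing followed.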

Another experiment concerns the target ETV5 (Homo sapiens, UniProt P41161 1-510). The following applies: protein: recombinant; tags: N-terminal GST; dsDNA, one strand shown. An outline of the steps:
as §1

A further experiment concerns the target HSF1 (Homo sapiens, UniProt Q00613 1-529). To be noted: protein: recombinant; tags: N-terminal GST; chain copies: 3; dsDNA, one strand shown. An outline of the steps: as §1
The next experiment addresses T2, SPIC (Homo sapiens, UniProt Q8N5J4 1-248).
T2 sequence: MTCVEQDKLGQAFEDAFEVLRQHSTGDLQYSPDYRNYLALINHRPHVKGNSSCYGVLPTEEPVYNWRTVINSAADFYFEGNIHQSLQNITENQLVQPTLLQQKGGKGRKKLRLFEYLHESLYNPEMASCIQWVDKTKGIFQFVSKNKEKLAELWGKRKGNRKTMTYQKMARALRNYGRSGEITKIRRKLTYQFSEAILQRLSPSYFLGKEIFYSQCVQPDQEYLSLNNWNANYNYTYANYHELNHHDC
The following applies: protein: recombinant; tags: N-terminal GST; dsDNA, one strand shown. The method, boiled down:
as §1

The next experiment addresses ELF4 (Homo sapiens, UniProt Q99607 1-663). To be noted: protein: recombinant; tags: N-terminal GST; dsDNA, one strand shown. An outline of the steps:
as §1

A further experiment deals with T3, ELK4 (Homo sapiens, UniProt P28324-2 1-405).
T3 sequence: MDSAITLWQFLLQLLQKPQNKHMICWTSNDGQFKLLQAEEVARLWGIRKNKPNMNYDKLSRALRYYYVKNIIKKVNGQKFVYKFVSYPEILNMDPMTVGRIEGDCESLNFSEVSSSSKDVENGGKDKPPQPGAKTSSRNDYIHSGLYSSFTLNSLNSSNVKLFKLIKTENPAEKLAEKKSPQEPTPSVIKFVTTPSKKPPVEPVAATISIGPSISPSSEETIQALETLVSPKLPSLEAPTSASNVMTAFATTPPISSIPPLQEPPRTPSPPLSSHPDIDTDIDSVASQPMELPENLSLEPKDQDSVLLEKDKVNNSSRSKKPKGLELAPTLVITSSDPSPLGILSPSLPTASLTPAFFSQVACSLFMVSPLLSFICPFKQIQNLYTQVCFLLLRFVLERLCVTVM
To be noted: protein: recombinant; tags: N-terminal GST; dsDNA, one strand shown. The method, boiled down: as §1

In the next experiment the target is T4, ETV2 (Homo sapiens, UniProt O00321 1-342).
T4 sequence: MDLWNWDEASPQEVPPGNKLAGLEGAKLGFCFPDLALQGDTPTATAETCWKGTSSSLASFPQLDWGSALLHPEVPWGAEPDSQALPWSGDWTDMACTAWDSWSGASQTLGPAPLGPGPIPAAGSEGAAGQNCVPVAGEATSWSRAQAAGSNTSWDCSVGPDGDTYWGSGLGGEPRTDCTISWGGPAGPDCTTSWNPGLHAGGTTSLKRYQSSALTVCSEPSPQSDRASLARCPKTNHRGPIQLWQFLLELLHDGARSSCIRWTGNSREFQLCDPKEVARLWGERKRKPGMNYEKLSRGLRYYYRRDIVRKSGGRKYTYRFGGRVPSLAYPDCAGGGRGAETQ
The following applies: protein: recombinant; tags: N-terminal GST; dsDNA, one strand shown. An outline of the steps: as §1

The next experiment addresses T5, ELF3 (Homo sapiens, UniProt P78545 1-371).
T5 sequence: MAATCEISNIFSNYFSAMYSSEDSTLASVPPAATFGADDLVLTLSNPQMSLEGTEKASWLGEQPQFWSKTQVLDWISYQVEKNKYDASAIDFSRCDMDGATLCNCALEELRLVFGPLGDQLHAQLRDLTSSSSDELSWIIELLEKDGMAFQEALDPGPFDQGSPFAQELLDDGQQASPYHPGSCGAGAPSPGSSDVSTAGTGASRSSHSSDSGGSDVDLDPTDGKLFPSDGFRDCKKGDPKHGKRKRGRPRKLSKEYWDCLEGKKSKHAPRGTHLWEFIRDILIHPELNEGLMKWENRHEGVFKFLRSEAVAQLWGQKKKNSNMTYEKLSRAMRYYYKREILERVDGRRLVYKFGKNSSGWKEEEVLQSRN
To be noted: protein: recombinant; tags: N-terminal GST; dsDNA, one strand shown. The method, boiled down:
as §1

The target in another experiment is CRX (Homo sapiens, UniProt O43186 1-299). The following applies: protein: recombinant; tags: N-terminal GST; dsDNA, one strand shown. The method, boiled down:
as §1

The target of another experiment is ETV1 (Homo sapiens, UniProt P50549 1-477). To be noted: protein: recombinant; tags: N-terminal GST; dsDNA, one strand shown. An outline of the steps: as §1
ETV1, sequence (P50549 whole entry): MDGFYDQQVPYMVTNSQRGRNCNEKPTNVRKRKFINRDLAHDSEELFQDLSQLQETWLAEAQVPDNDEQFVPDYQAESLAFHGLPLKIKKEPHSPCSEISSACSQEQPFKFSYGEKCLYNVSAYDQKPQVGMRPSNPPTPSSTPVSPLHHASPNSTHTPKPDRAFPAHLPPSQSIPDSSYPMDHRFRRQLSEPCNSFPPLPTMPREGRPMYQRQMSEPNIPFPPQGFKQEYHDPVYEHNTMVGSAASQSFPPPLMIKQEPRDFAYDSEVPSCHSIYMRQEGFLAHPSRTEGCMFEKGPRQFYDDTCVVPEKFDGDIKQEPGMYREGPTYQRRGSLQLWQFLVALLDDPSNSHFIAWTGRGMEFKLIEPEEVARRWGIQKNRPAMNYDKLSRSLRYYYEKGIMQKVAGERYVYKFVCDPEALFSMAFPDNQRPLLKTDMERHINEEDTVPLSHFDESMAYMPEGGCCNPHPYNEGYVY
The target in the next experiment is T6, ERF (Homo sapiens, UniProt P50548 1-548).
T6 sequence: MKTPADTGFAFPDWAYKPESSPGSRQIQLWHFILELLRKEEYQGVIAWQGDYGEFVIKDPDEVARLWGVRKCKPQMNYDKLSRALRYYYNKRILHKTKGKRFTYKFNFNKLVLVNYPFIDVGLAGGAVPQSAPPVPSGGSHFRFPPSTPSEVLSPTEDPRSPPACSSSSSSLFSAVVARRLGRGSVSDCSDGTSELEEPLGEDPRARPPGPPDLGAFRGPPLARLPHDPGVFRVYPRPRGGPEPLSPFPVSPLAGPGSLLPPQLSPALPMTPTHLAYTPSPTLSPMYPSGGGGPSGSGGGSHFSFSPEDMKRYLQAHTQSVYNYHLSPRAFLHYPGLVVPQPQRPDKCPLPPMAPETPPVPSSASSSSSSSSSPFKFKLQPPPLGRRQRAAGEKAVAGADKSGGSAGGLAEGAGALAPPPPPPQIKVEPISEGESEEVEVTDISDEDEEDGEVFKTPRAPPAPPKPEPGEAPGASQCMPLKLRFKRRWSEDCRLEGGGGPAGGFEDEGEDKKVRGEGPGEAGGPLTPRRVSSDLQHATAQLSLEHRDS
To be noted: protein: recombinant; tags: N-terminal GST; dsDNA, one strand shown. The method, boiled down:
as §1

In a further experiment the target is T7, ETV3L (Homo sapiens, UniProt Q6ZN32 1-361).
T7 sequence: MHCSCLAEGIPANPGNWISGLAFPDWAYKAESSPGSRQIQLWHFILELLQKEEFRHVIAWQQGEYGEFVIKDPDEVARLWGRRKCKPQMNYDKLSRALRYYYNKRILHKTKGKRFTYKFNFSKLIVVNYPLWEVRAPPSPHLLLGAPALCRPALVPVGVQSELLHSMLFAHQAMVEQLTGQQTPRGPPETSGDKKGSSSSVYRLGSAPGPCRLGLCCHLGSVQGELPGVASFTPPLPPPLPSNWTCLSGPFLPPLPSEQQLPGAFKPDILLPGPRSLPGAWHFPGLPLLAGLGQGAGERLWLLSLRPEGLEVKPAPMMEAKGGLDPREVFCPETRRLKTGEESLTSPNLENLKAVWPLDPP
To be noted: protein: recombinant; tags: N-terminal GST; dsDNA, one strand shown. An outline of the steps:
as §1

The target in a further experiment is T8, ETS2 (Homo sapiens, UniProt P15036 1-469).
T8 sequence: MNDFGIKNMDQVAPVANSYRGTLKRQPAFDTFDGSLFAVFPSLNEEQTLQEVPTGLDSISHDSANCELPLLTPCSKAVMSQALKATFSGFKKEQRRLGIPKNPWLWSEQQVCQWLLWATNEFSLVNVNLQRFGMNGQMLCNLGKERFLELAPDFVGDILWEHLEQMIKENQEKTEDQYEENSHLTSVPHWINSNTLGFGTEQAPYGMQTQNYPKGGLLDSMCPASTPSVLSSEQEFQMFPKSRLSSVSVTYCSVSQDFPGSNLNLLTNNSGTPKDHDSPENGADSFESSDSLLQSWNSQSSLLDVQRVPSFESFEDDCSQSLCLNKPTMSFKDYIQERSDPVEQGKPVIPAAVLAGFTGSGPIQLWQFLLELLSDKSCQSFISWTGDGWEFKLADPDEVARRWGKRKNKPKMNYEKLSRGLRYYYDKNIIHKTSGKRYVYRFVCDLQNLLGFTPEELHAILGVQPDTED
To be noted: protein: recombinant; tags: N-terminal GST; dsDNA, one strand shown. An outline of the steps:
as §1

A further experiment concerns the target T9, SPDEF (Homo sapiens, UniProt O95238 1-335).
T9 sequence: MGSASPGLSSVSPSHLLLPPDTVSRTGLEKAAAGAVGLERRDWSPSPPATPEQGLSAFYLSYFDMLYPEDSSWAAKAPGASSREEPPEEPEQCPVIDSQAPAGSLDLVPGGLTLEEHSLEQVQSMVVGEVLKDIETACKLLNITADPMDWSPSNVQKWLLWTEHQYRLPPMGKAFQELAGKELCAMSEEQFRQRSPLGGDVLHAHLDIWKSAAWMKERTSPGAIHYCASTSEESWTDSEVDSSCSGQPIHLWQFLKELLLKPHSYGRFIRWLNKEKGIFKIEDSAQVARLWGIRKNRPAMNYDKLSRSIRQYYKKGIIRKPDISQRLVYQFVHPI
To be noted: protein: recombinant; tags: N-terminal GST; dsDNA, one strand shown. The method, boiled down: as §1

A further experiment deals with T10, ETV7 (Homo sapiens, UniProt Q9Y603 1-341).
T10 sequence: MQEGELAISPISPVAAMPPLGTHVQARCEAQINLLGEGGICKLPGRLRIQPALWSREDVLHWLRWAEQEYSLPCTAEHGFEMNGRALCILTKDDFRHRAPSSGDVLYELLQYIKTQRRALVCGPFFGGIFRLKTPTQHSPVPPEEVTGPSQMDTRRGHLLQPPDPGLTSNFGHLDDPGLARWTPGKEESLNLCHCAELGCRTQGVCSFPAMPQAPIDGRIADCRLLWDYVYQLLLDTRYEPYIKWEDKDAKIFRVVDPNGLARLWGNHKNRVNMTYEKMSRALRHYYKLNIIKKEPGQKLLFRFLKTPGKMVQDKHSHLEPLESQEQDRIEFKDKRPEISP
The following applies: protein: recombinant; tags: N-terminal GST; dsDNA, one strand shown. An outline of the steps: as §1

For the next experiment, the target named is T11, ELF5 (Homo sapiens, UniProt Q9UKW6-2 1-255).
T11 sequence: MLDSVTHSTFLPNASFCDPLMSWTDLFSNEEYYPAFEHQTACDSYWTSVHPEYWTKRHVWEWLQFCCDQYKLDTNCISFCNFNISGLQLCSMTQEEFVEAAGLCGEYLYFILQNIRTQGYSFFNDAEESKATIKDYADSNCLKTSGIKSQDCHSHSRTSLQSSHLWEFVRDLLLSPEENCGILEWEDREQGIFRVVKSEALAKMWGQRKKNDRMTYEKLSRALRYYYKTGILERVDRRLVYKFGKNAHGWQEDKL
To be noted: protein: recombinant; tags: N-terminal GST; dsDNA, one strand shown. The method, boiled down: as §1

The target in another experiment is T12, ETV3 (Homo sapiens, UniProt P41162-2 1-143).
T12 sequence: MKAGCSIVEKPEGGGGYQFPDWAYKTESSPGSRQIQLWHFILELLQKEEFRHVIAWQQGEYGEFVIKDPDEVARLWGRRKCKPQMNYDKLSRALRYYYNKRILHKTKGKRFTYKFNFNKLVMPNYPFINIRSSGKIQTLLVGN
To be noted: protein: recombinant; tags: N-terminal GST; dsDNA, one strand shown. The method, boiled down:
as §1

The target of the next experiment is ETV6 (Homo sapiens, UniProt P41212 1-452). The following applies: protein: recombinant; tags: N-terminal GST; dsDNA, one strand shown. The method, boiled down: as §1
ETV6, sequence (P41212 whole entry): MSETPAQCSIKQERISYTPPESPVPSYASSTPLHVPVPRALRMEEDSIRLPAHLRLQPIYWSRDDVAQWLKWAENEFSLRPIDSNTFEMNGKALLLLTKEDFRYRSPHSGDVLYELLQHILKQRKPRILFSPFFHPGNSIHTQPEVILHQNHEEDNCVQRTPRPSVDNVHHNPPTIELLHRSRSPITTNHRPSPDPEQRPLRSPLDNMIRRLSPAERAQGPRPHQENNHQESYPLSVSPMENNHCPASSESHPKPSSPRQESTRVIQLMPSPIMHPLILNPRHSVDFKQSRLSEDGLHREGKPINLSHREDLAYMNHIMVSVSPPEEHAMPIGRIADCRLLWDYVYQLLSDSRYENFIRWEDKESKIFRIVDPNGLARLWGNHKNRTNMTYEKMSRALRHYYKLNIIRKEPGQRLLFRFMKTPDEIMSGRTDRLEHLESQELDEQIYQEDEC

CRX, sequence (O43186 whole entry): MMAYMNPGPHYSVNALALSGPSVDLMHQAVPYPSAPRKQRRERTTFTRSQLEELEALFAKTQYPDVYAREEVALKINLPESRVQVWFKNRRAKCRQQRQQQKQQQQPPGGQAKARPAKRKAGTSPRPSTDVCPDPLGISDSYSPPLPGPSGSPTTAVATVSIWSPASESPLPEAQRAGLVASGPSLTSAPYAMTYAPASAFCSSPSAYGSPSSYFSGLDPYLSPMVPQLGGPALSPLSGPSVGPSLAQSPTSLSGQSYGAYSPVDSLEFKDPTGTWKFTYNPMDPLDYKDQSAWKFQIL
HSF1, sequence (Q00613 whole entry): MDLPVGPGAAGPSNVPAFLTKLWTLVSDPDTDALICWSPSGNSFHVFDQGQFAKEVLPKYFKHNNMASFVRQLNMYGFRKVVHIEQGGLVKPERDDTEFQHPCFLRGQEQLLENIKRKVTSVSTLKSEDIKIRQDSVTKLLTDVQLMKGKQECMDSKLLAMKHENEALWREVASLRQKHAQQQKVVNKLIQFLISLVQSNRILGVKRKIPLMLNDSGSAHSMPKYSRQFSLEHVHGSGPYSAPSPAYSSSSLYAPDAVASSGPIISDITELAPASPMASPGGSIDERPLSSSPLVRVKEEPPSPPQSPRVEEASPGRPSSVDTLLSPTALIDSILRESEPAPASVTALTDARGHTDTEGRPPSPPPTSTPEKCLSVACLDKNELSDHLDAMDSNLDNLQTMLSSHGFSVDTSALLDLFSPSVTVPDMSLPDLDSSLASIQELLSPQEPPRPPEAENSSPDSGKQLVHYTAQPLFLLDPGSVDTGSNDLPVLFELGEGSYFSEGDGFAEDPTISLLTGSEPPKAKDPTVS
ETV5, sequence (P41161 whole entry): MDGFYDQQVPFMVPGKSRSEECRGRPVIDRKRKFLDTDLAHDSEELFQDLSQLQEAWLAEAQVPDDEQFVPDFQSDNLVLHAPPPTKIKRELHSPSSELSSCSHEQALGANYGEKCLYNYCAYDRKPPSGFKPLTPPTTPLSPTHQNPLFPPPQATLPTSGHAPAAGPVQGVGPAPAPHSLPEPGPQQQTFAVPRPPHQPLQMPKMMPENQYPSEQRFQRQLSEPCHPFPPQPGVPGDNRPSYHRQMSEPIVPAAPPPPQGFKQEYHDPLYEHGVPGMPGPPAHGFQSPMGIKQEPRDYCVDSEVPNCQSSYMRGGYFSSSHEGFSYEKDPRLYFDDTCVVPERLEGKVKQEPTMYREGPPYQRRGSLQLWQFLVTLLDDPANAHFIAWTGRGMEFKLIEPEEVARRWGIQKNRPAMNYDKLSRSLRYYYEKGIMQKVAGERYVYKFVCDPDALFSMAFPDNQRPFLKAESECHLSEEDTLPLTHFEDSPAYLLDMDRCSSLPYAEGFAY
ELF4, sequence (Q99607 whole entry): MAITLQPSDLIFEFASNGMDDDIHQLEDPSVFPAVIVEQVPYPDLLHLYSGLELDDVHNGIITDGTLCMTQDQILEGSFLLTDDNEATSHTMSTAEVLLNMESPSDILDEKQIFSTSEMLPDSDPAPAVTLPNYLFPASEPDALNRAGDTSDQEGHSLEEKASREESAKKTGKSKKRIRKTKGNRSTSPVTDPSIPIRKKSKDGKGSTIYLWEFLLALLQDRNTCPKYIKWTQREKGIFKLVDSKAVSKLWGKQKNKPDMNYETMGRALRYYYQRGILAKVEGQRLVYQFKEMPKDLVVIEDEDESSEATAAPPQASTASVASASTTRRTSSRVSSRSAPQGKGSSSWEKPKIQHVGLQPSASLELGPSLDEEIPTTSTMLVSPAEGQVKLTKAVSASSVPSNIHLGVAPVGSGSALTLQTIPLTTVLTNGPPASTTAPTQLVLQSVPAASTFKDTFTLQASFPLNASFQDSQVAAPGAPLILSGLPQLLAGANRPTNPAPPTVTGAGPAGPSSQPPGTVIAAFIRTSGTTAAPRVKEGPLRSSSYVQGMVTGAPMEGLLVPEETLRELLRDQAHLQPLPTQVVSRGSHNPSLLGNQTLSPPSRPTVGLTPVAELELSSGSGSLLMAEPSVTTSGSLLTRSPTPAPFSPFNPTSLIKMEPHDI

AATACA: the binding signal with FEV is 1.38 fold enrichment (6-mer frequency, TF over GST control); with ETV5, 1.33 fold enrichment (6-mer frequency, TF over GST control); in the experiment with HSF1 it was 1.25 fold enrichment (6-mer frequency, TF over GST control); in the experiment with SPIC, 1.21 fold enrichment (6-mer frequency, TF over GST control); with ELF4 it was 1.3 fold enrichment (6-mer frequency, TF over GST control); with ELK4, 1.29 fold enrichment (6-mer frequency, TF over GST control). Besides, the binding signal is 1.45 fold enrichment (6-mer frequency, TF over GST control) with ETV2; 1.18 fold enrichment (6-mer frequency, TF over GST control) in the experiment with ELF3; 1.33 fold enrichment (6-mer frequency, TF over GST control) with CRX; 1.31 fold enrichment (6-mer frequency, TF over GST control) in the experiment with ETV1; 1.43 fold enrichment (6-mer frequency, TF over GST control) with ERF; 1.27 fold enrichment (6-mer frequency, TF over GST control) with ETV3L. The binding signal with ETS2 is 1.25 fold enrichment (6-mer frequency, TF over GST control); with SPDEF it was 1.37 fold enrichment (6-mer frequency, TF over GST control); in the experiment with ETV7, 1.41 fold enrichment (6-mer frequency, TF over GST control); with ELF5, 1.4 fold enrichment (6-mer frequency, TF over GST control); with ETV3 it was 1.28 fold enrichment (6-mer frequency, TF over GST control); with ETV6, 1.34 fold enrichment (6-mer frequency, TF over GST control).
